According to PubChem BioAssay (Tox21):
Inconclusive results are not listed. Active and inactive are the calls of the source. Unless noted, calls follow the shape of the dose curve; as a rule, active = well fitted curve in the direction sought with a large enough effect in the repeat runs; inconclusive = weak or mixed curves; inactive = no such curve, though single readings can be large; an effect the other way counts as inactive or inconclusive.

Experiments:
[1] = biological target: Thyrotropin receptor (Homo sapiens) (UniProt P16473); experiment: qHTS assay to identify small molecule agonists of the thyroid stimulating hormone receptor (TSHR) signaling pathway (AID 1224843; calls by dose curve; also: nearly all actives have a fitted effect of over 45% in size)
In short: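 Screening of the Tox21 10K collection used HEK293 cells engineered with TSHR at 800 cells per well. After a 30-min room-temperature compound exposure, HTRF cAMP reagents were added and fluorescence recorded 1 h later.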

[2] = qHTS assay to identify small molecule agonists of the hypoxia (HIF-1) signaling pathway - cell viability counter screen (AID 1224844; calls by dose curve; also: nearly all actives have a fitted effect of over 50% in size)
In short: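 HRE-bla ME-180 cells, 2,000/well in 0.5% dialyzed FBS medium, treated 17 h at 37C with compounds. Viability read in the same wells as the bla reporter, by CellTiter-Glo luminescence after 30 min at room temperature.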

[3] = qHTS assay to identify small molecule agonists of H2AX (AID 1224845; active = well fitted activation curve with a large enough effect in the signal ratio in the repeat runs, not every such curve was filed as active; the % refers to the signal ratio)
In short: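 Phospho-H2AX Ser139 measured by HTRF (ex 320 nm; em 665 and 620 nm) after 24 hr antibody incubation. Compounds, 15 concentrations, 0.76% DMSO, were applied to CHO-K1 cells for 3hr at 37C before lysis.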

[4] = qHTS assay to identify small molecule agonists of the hypoxia (HIF-1) signaling pathway (AID 1224846; active = well fitted activation curve with a large enough effect in the signal ratio in the repeat runs, not every such curve was filed as active; the % refers to the signal ratio)
In short: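 HRE-bla ME-180 beta-lactamase reporter cells in medium with 0.5% dialyzed FBS, pre-incubated 5 h then exposed to compounds 17 h at 37C, 5% CO2; reporter induction read with CCF4-AM FRET substrate.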

[5] = qHTS assay to identify small molecule agonists of H2AX - cell viability counter screen (AID 1224847; calls by dose curve;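 also: wild-type CHO-K1 cells; top concentration of the series differs between compounds; nearly all actives have a fitted effect of over 30% in size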)
In short: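 Cells plated first: CHO-K1, 1000 per well in 10% FBS medium, incubated overnight at 37C. Then 15-point compound titration added (final DMSO 0.76%) for 3 hr. Finally CellTiter-Glo added and luminescence read.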

[6] = qHTS assay to identify small molecule antagonists of the estrogen related receptor (ERR) signaling pathway from Tox21 library (AID 1224848); also: nearly all actives have a fitted effect of over 50% in size
In short: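 Antagonist-mode screen of the Tox21 10K library in an NTP-provided ERR reporter cell line; 18 h compound exposure at 37 C, luminescence measured with ONE-Glo.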

[7] = qHTS assay to identify small molecule agonists of the estrogen related receptor (ERR) signaling pathway from Tox21 library (AID 1224849; calls by dose curve; also: nearly all actives have a fitted effect of over 15% in size); details: ERR reporter cell line, ONE-Glo luciferase, 18 h; at 92.4 µM (top of the series) unless noted
In short: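 ERR reporter cells (NTP line) pre-incubated 6 hours at 37 C, then exposed to compounds for 18 hours at 37 C. ONE-Glo luciferase luminescence was read after 30 minutes at room temperature.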

[8] = qHTS RealTime-Glo MT Cell Viability Assay in HepG2 cells - 24 hour (AID 1224867); also: nearly all actives have a fitted effect of over 50% in size
In short: (§1)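 HepG2 suspension premixed with RealTime-Glo reagents is plated at 600 cells per well and left 5 h at 37 C/5% CO2. Compounds in DMSO then go in, and bioluminescence reflecting viable cell number is recorded over 40 h.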

[9] = qHTS RealTime-Glo MT Cell Viability Assay in HEK293 cells - 32 hour (AID 1224868); also: top concentration of the series differs between compounds; nearly all actives have a fitted effect of over 50% in size
In short: (§2)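 Reads taken at 0, 8, 16, 24, 32 and 40 h from the same wells. HEK293 cells (600/well) carried RealTime-Glo reagents from seeding, with compound added after a 5 h settle at 37 C.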

[10] = A CellTox Green Cytotoxicity Assay to monitor cytotoxicity in HEK293 cells - 0 hour (AID 1224869); also: nearly all actives have a fitted effect of over 50% in size
In short: (§3)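 HEK293 cells, 600/well, were preincubated 5 hours and then exposed to compounds at 37 C for up to 40 hours. A cell-impermeant cyanine dye staining dead-cell DNA was read by fluorescence at 0, 8, 16, 24, 32 and 40 h time points.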

[11] = qHTS RealTime-Glo MT Cell Viability Assay in HepG2 cells - 40 hour (AID 1224870); also: nearly all actives have a fitted effect of over 50% in size
In short: (§4)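 Real-time viability: cells seeded at 600 per well together with NanoLuc and cell-permeant prosubstrate, compounds added after 5 h incubation. Luminescence tracked at 0, 8, 16, 24, 32 and 40 h of exposure.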

[12] = A CellTox Green Cytotoxicity Assay to monitor cytotoxicity in HEK293 cells - 40 hour (AID 1224871); also: nearly all actives have a fitted effect of over 45% in size; also: potency is read from the fitted curve at half-maximal effect
In short: as §3

[13] = qHTS RealTime-Glo MT Cell Viability Assay in HEK293 cells - 16 hour (AID 1224872)
In short: as §2

[14] = qHTS RealTime-Glo MT Cell Viability Assay in HepG2 cells - 8 hour (AID 1224873); also: nearly all actives have a fitted effect of over 55% in size
In short: as §4

[15] = qHTS RealTime-Glo MT Cell Viability Assay in HEK293 cells - 40 hour (AID 1224874); details: RealTime-Glo luminescence; max response: stronger effect = lower value; also: nearly all actives have a fitted effect of over 50% in size
In short: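 600 cells/well were plated with the nonlytic NanoLuc/prosubstrate reagent, pre-incubated 5 h, then given 23 nL of compound in DMSO. Incubation at 37 C for 40 h, with luminescence from viable-cell-reduced substrate read repeatedly from 0 h.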

[16] = A CellTox Green Cytotoxicity Assay to monitor cytotoxicity in HEK293 cells - 24 hour (AID 1224875); also: nearly all actives have a fitted effect of over 45% in size
In short: as §3

[17] = A CellTox Green Cytotoxicity Assay to monitor cytotoxicity in HepG2 cells - 16 hour (AID 1224876); also: nearly all actives have a fitted effect of over 45% in size
In short: (§5)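 HepG2 cells, 600/well, preincubated 5 h with CellTox Green dye, then exposed to Tox21 compounds in DMSO at 37 C for up to 40 h. Dead-cell DNA fluorescence read at the indicated time point.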

[18] = qHTS RealTime-Glo MT Cell Viability Assay in HepG2 cells - 32 hour (AID 1224877); also: nearly all actives have a fitted effect of over 55% in size
In short: as §1

[19] = A CellTox Green Cytotoxicity Assay to monitor cytotoxicity in HepG2 cells - 24 hour (AID 1224878); also: nearly all actives have a fitted effect of over 45% in size; also: potency is read from the fitted curve at half-maximal effect
In short: as §5

[20] = A CellTox Green Cytotoxicity Assay to monitor cytotoxicity in HepG2 cells - 40 hour (AID 1224879); also: nearly all actives have a fitted effect of over 40% in size; also: potency is read from the fitted curve at half-maximal effect
In short: as §5
% is scaled to controls: 0 for no effect and ±100 for the full control effect.

Sequence of Thyrotropin receptor (Homo sapiens) (P16473 whole entry, looked up): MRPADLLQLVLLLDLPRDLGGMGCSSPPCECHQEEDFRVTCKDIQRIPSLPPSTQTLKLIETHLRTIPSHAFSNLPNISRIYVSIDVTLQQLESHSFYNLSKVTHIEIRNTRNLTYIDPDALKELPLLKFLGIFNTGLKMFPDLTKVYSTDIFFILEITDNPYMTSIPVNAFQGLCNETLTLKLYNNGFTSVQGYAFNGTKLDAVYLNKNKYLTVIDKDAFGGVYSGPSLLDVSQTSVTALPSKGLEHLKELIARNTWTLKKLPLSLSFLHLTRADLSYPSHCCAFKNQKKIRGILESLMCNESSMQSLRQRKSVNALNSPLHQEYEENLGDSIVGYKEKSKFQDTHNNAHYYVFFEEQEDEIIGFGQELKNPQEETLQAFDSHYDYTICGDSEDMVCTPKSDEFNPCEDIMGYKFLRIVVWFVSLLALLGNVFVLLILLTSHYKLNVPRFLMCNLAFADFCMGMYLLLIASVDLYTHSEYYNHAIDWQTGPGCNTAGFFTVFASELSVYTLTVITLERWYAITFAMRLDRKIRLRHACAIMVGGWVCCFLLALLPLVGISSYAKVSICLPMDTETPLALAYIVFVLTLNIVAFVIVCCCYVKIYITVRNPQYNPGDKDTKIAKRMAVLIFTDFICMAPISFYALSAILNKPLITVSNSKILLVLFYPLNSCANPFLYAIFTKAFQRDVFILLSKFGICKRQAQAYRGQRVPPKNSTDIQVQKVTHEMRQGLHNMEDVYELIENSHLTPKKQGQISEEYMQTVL

Cc1ccc(Cl)cc1Cl
inactive: Potency [1] | Potency [2] | outcome [3] | outcome [4] | Potency [5] | Potency [6] | activity change, positive = activation [7] -0.115% | Potency [8] | Potency [9] | Potency [10] | Potency [11] | Potency [12] | Potency [13] | Potency [14] | max response [15] 13.6% | Potency [16] | Potency [17] | Potency [18] | Potency [19] | Potency [20]

C=CCOCC(CC)(CO)COCC=C
inactive: Potency [1] | Potency [2] | outcome [3] | outcome [4] | Potency [5] | Potency [6] | activity change, positive = activation [7] 4.88% | Potency [8] | Potency [9] | Potency [10] | Potency [11] | Potency [12] | Potency [13] | Potency [14] | max response [15] 5.04% | Potency [16] | Potency [17] | Potency [18] | Potency [20]

OC1CCCCC1c1ccccc1 (stereo not given)
inactive: Potency [1] | Potency [2] | outcome [3] | outcome [4] | Potency [5] | Potency [6] | activity change, positive = activation [7] 0.961% | Potency [8] | Potency [9] | Potency [10] | Potency [11] | Potency [12] | Potency [13] | Potency [14] | Potency [16] | Potency [17] | Potency [18] | Potency [20]

CC(NC(CCc1ccccc1)C(=O)O)C(=O)N1C(=O)N(C)CC1C(=O)O (stereo not given)
inactive: Potency [1] | Potency [2] | outcome [3] | outcome [4] | Potency [5] | Potency [6] | activity change, positive = activation [7] 2.19% [at 42.5 µM] | Potency [8] | Potency [9] | Potency [10] | Potency [11] | Potency [12] | Potency [13] | Potency [14] | max response [15] -1.88% | Potency [17] | Potency [18] | Potency [19] | Potency [20]

O=C(O)Cc1ccc(CCNS(=O)(=O)c2ccc(Cl)cc2)cc1
inactive: Potency [1] | Potency [2] | outcome [3] | outcome [4] | Potency [5] | Potency [6] | activity change, positive = activation [7] 0.244% [at 42.5 µM] | Potency [8] | Potency [9] | Potency [10] | Potency [11] | Potency [12] | Potency [13] | Potency [14] | max response [15] -1.15% | Potency [17] | Potency [18] | Potency [20]

CS(=O)(=O)O
inactive: Potency [1] | Potency [2] | outcome [3] | outcome [4] | Potency [5] | Potency [6] | activity change, positive = activation [7] 3.34% | Potency [8] | Potency [9] | Potency [10] | Potency [11] | Potency [12] | Potency [13] | Potency [14] | max response [15] 2.93% | Potency [16] | Potency [20]

O=C(c1ccccc1)C1CCCCC1
active: Potency [12] 24.5 µM | Potency [19] 49 µM | Potency [20] 49 µM
inactive: Potency [1] | Potency [2] | outcome [3] | outcome [4] | Potency [5] | Potency [6] | activity change, positive = activation [7] 3.6% | Potency [8] | Potency [9] | Potency [10] | Potency [11] | Potency [13] | Potency [14] | max response [15] -10.1% | Potency [18]

CCOc1ccc(C(=O)OCCN(CC)CC)cc1
inactive: Potency [1] | Potency [2] | outcome [3] | outcome [4] | Potency [5] | Potency [6] | activity change, positive = activation [7] 1.57% [at 42.5 µM] | Potency [8] | Potency [9] | Potency [10] | Potency [11] | Potency [12] | Potency [13] | Potency [14] | max response [15] 4.37% | Potency [16] | Potency [17] | Potency [18] | Potency [20]

O=C[C@H](O)[C@@H](O)[C@H](O)[C@H](O)CO
inactive: Potency [1] | Potency [2] | outcome [3] | outcome [4] | Potency [5] | Potency [6] | activity change, positive = activation [7] 3.09% | Potency [8] | Potency [9] | Potency [10] | Potency [11] | Potency [12] | Potency [13] | Potency [14] | max response [15] 17.2% | Potency [16] | Potency [17] | Potency [18] | Potency [20]

C1OCOCO1
inactive: Potency [1] | Potency [2] | outcome [3] | outcome [4] | Potency [5] | Potency [6] | activity change, positive = activation [7] 6.76% | Potency [8] | Potency [9] | Potency [10] | Potency [11] | Potency [12] | Potency [13] | Potency [14] | max response [15] 2.99% | Potency [16] | Potency [17] | Potency [18] | Potency [19] | Potency [20]

CCCCCCCCCCCCCCCCC
inactive: Potency [1] | Potency [2] | outcome [3] | outcome [4] | Potency [5] | Potency [6] | activity change, positive = activation [7] -0.135% | Potency [8] | Potency [9] | Potency [10] | Potency [11] | Potency [12] | Potency [13] | Potency [14] | max response [15] 5.06% | Potency [16] | Potency [17] | Potency [19] | Potency [20]

CO/N=C(/C(=O)N[C@@H]1C(=O)N2C(C(=O)OCOC(=O)C(C)(C)C)=C(C)CS[C@H]12)c1csc(N)n1
inactive: Potency [1] | Potency [2] | outcome [3] | outcome [4] | Potency [5] | Potency [6] | activity change, positive = activation [7] 4.91% [at 42.5 µM] | Potency [8] | Potency [9] | Potency [10] | Potency [11] | Potency [12] | Potency [13] | Potency [14] | max response [15] 3.21% | Potency [16] | Potency [17] | Potency [19] | Potency [20]

O=C(O)COc1nn(Cc2ccccc2)c2ccccc12
inactive: Potency [1] | Potency [2] | outcome [3] | outcome [4] | Potency [5] | Potency [6] | activity change, positive = activation [7] 0.25% [at 42.5 µM] | Potency [8] | Potency [9] | Potency [10] | Potency [11] | Potency [12] | Potency [13] | Potency [14] | max response [15] 3.59% | Potency [16] | Potency [17] | Potency [18] | Potency [19] | Potency [20]

Cc1cnc(NS(=O)(=O)c2ccc(N)cc2)nc1
inactive: Potency [1] | Potency [2] | outcome [3] | outcome [4] | Potency [5] | Potency [6] | activity change, positive = activation [7] 2.51% [at 42.5 µM] | Potency [8] | Potency [9] | Potency [10] | Potency [11] | Potency [12] | Potency [13] | Potency [14] | max response [15] 2.61% | Potency [16] | Potency [17] | Potency [18] | Potency [19] | Potency [20]
